This is an account of results in PubChem BioAssay (NCI).

About 83,000 compounds went through this panel and 20% of them were active in at least one assay; those are over-represented in the sample as a whole.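 The test compound was applied at a single concentration to cells in 96-well plates for 48 hours, and percent growth was recorded.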 Unmarked numbers belong to inactive results. The source made the active and inactive calls. Rule for the calls: active = growth percent below 10; inactive = the rest.

Some test systems named below: NCI-H23 lung; NCI-H226 lung; NCI-H322M lung; HOP-62 NSCLC; NCI-H460 lung; HOP-92 NSCLC; NCI-H522 lung; A549/ATCC NSCLC; 786-0 renal; COLO 205 colon; DU-145 prostate; K-562 leukemia; MALME-3M melanoma; MDA-MB-231 breast; RXF 393 renal; SF-268 CNS; SF-295 CNS; SF-539 CNS; UACC-257 melanoma; M14 melanoma.
Holding throughout (assay): NCI-60 one-dose screen, 48 h (100 = growth as untreated, 0 = no growth, -100 = all killed)
What all share (conditions): 10 µM unless noted

Take `NC(N)=NC(N)=NCCCc1ccco1`: the growth in the test with NCI-H23 lung was 105%; in the test with NCI-H226 lung it was 111%; with NCI-H322M lung, 105%; in the test with HOP-62 NSCLC it was 101%; in the test on NCI-H460 lung it was 108%; in the test with HOP-92 NSCLC, 95.4%. The growth in the test on NCI-H522 lung was 93.6%; in the test on A549/ATCC NSCLC, 102%; in the test with 786-0 renal, 112%; in the test on COLO 205 colon it was 111%; in the test on DU-145 prostate, 115%; with K-562 leukemia it was 96.8%. Besides, the growth with MALME-3M melanoma was 96.4%; in the test with MDA-MB-231 breast it was 107%; with RXF 393 renal, 114%; in the test on SF-268 CNS it was 94.1%; in the test with SF-295 CNS, 93.9%; in the test on SF-539 CNS, 103%. The growth is 99.8% in the test with UACC-257 melanoma and 111% with M14 melanoma.
With `COC(=O)[C@H]1Cc2c([nH]c3ccccc23)[C@@H](c2cccs2)N1`, the growth in the test with NCI-H23 lung is 104%; in the test on NCI-H226 lung, 98.3%; in the test with NCI-H322M lung, 100%; in the test with HOP-62 NSCLC it was 102%; in the test on NCI-H460 lung, 105%; in the test with HOP-92 NSCLC, 105%. Besides, the growth is 78.9% in the test on NCI-H522 lung; 103% in the test with A549/ATCC NSCLC; 91.4% in the test on 786-0 renal; 131% in the test with COLO 205 colon; 106% with DU-145 prostate; 104% with K-562 leukemia. Further, the growth with MALME-3M melanoma is 97.6%; in the test on MDA-MB-231 breast it was 95.1%; with RXF 393 renal it was 107%; with SF-268 CNS it was 98.9%; in the test with SF-295 CNS, 100%; in the test with SF-539 CNS, 93.1%. Moreover, the figures for the growth with UACC-257 melanoma and in the test with M14 melanoma were 105% and 107%, respectively.
`Clc1nccc2c(-c3csc(-c4c[nH]c5ccc(Br)cc45)n3)c[nH]c12`: the growth in the test on NCI-H23 lung is 31.9%; in the test on NCI-H226 lung, 33.6%; with NCI-H322M lung it was 70.4%; in the test on HOP-62 NSCLC, 7.78% (active); in the test with NCI-H460 lung it was -5.23% (active); in the test with HOP-92 NSCLC, 6.84% (active). For the same compound, the growth is 1.55% (active) in the test on NCI-H522 lung; 15.1% in the test on A549/ATCC NSCLC; -68.2% (active) in the test with 786-0 renal; 7.99% (active) with COLO 205 colon; 29% in the test with DU-145 prostate; 3.99% (active) with K-562 leukemia. The growth in the test on MALME-3M melanoma was 8.43% (active); in the test on MDA-MB-231 breast it was 14.4%; with RXF 393 renal, -14.8% (active); with SF-268 CNS, 55.6%; in the test on SF-295 CNS it was -10.3% (active); in the test on SF-539 CNS it was 15.3%. The growth with UACC-257 melanoma is -48.9% (active); in the test on M14 melanoma it was -34.3% (active).
As to `CCOC(=O)c1nnn(Cc2cc(=O)oc3c2ccc2ccccc23)c1C`, the growth with NCI-H23 lung is 102%; in the test on NCI-H226 lung it was 105%; with NCI-H322M lung, 98%; with HOP-62 NSCLC, 106%; in the test on NCI-H460 lung, 104%; in the test with HOP-92 NSCLC it was 98.8%. In addition, the growth in the test on NCI-H522 lung is 96.3%; in the test on A549/ATCC NSCLC, 102%; in the test on 786-0 renal it was 102%; with COLO 205 colon, 107%; in the test on DU-145 prostate, 103%; in the test on K-562 leukemia, 104%. For the same compound, the growth in the test with MALME-3M melanoma was 98.5%; in the test on MDA-MB-231 breast, 98.7%; in the test on RXF 393 renal, 112%; in the test with SF-268 CNS, 105%; in the test with SF-295 CNS, 98.8%; in the test on SF-539 CNS it was 98.8%. The figures for the growth with UACC-257 melanoma and in the test on M14 melanoma were 94% and 98.1%, respectively.
As for `O=c1c(/C=C/c2ccco2)nnc2sc(Nc3ccc(Cl)cc3)nn12`, the growth in the test on NCI-H23 lung was 96.2%; in the test with NCI-H226 lung it was 85.4%; with NCI-H322M lung, 83.8%; with HOP-62 NSCLC, 89%; in the test on NCI-H460 lung, 101%; in the test with HOP-92 NSCLC, 89.2%. Moreover, the growth in the test with NCI-H522 lung is 90.8%; in the test on A549/ATCC NSCLC, 101%; in the test with 786-0 renal it was 103%; in the test with COLO 205 colon, 114%; with DU-145 prostate, 111%; with K-562 leukemia, 97.9%. Further, the growth in the test on MALME-3M melanoma was 100%; in the test on MDA-MB-231 breast it was 96.4%; in the test with RXF 393 renal, 114%; in the test with SF-268 CNS, 103%; in the test with SF-295 CNS, 105%; with SF-539 CNS it was 90.6%. For the same compound, the growth with UACC-257 melanoma is 104%; in the test on M14 melanoma, 101%.
In the case of `Cc1cnc(C(=O)NNc2nc3sc4c(c3c(=O)[nH]2)C(C)CCC4)cn1` (stereo not given), the growth in the test on NCI-H23 lung was 22.9%; in the test with NCI-H226 lung it was -8.7% (active); in the test with NCI-H322M lung it was 25.3%; in the test with HOP-62 NSCLC, 8.82% (active); with NCI-H460 lung it was 5.04% (active); with HOP-92 NSCLC, 43.6%. In addition, the growth in the test on NCI-H522 lung was 26.1%; in the test with A549/ATCC NSCLC, 12.3%; with 786-0 renal it was 11.2%; with COLO 205 colon, 11.2%; in the test with DU-145 prostate, 22.6%; with K-562 leukemia, 14%. Besides, the growth in the test with MALME-3M melanoma was 15.9%; in the test on MDA-MB-231 breast it was 42.8%; in the test on RXF 393 renal it was 6.15% (active); in the test on SF-268 CNS, 16.7%; with SF-295 CNS it was 23.4%; in the test with SF-539 CNS it was 10.1%. Besides, the growth with UACC-257 melanoma was 1.78% (active); in the test with M14 melanoma, 0.29% (active).
Turning to `CCC(=C(c1ccc(OCCCN(C)C)cc1)c1ccc(OCCCN(C)C)cc1)c1ccc(Cl)cc1`, the growth in the test on NCI-H23 lung was -80% (active); in the test on NCI-H226 lung it was -66.8% (active); in the test with NCI-H322M lung, -96.8% (active); with HOP-62 NSCLC it was -78% (active); in the test on NCI-H460 lung, -71.1% (active); with HOP-92 NSCLC, -80% (active). Besides, the growth with NCI-H522 lung is -66.5% (active); with A549/ATCC NSCLC, -69.9% (active); in the test on 786-0 renal it was -86.8% (active); in the test on COLO 205 colon it was -67.3% (active); with DU-145 prostate, -90.8% (active); with K-562 leukemia, 0.345% (active). Further, the growth is -79.6% (active) in the test with MALME-3M melanoma; -85% (active) in the test on MDA-MB-231 breast; -82.7% (active) in the test on RXF 393 renal; -78.3% (active) in the test on SF-268 CNS; -87.4% (active) in the test with SF-295 CNS; -93.2% (active) in the test with SF-539 CNS. The growth with UACC-257 melanoma was -77.1% (active); with M14 melanoma, -83.5% (active).
